From the supplement of paper PMC3334620
Whole data set: some 33,000 sequences, median “E-score (-0.5 to 0.5)” near -0.012, cut for the highest 2% near 0.29. This is one part of a sample in which the highest values are shown more often than they occur.

These sequences were tested against T1, Ybr033w (UniProt P38073) (assay: PBM E-score (8-mer binding enrichment) (E-score (-0.5 to 0.5)); higher = stronger / more preferred TF binding). Conditions: protein concentration: 200 nM; construct: GST-full length.
T1 sequence: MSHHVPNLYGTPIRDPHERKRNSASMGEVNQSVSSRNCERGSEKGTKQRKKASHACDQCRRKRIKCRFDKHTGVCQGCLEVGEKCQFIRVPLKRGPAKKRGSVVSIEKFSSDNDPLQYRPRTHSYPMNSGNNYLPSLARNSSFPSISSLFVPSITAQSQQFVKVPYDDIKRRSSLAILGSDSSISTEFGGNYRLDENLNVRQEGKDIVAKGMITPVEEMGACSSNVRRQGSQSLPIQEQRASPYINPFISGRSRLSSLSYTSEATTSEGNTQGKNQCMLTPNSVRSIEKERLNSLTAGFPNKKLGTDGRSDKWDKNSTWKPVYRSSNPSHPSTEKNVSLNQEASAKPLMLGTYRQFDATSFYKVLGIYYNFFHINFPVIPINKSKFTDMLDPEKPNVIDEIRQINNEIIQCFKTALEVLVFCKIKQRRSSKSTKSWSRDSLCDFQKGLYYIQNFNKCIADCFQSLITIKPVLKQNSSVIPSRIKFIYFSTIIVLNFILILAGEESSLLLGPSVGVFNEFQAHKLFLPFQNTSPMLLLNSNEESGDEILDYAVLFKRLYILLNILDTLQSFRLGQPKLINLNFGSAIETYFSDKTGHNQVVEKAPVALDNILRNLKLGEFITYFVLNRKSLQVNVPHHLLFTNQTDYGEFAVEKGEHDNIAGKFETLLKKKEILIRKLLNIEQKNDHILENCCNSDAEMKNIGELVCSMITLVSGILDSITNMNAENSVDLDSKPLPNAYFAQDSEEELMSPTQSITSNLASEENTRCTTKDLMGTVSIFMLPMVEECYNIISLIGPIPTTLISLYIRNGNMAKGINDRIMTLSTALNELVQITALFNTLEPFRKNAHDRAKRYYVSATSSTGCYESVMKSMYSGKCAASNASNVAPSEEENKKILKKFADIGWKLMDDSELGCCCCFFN
Procedure: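 Universal 'all 10-mer' protein binding microarrays (Agilent AMADID 015681) probed with GST-tagged S. cerevisiae TFs (full-length or DBD) made by in vitro transcription/translation (PURExpress), about 100-200 nM. Bound TF was detected with fluorescent anti-GST. Each ungapped 8-mer (which stands for itself and its reverse complement) is scored by the PBM enrichment score (E-score), a modified Wilcoxon-Mann-Whitney statistic from -0.5 to +0.5, computed with the Universal PBM Analysis Suite. Scale: above 0.35 generally sequence-specific binding.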

Sequence	PBM E-score
AGCTCTTC	0.0781
AAATTATG	0.227
GCCGGAAA	0.302
CCGGAAGA	0.404
ATCGTTTA	0.307
TATGTTAA	0.238
GAAATTGC	0.0471
GGATAAAA	0.397
TACTAATA	0.185
AAATTACG	0.111
AGTCCAGC	-0.114
GCAAGCGC	-0.00847
TGCTACCA	-0.0533
CTTGAAAA	0.207
CTCGTGGC	-0.173
GTTTTATA	0.0686
AGGGTGGG	-0.0779
CATGCGAG	-0.217
ATTAAATC	0.213
GATATTTA	0.338
AAGATAAT	0.307
AAAATTAT	0.358
GGAAATGA	0.133
CTGCCCAC	-0.165
CGGGTAGA	-0.0322

Sequence	PBM E-score
CCAAGAAA	0.167
GTTCGGAA	0.316
ACACTGGG	-0.161
AAATTTTA	0.171
CCGGGTGC	-0.181
GGGATAAA	0.317
TGTTCTAA	0.181
AGGCAACT	0.174
AACTTGAG	-0.167
AATACAAA	0.302
CTTTAGGC	-0.0153
AAACTACG	0.0517
GCGATTAA	0.19
TAGGTGCA	-0.0741
GCAGCGTA	-0.106
TATCCAGA	0.158
ACTAGTCG	-0.166
CACTTTTC	0.255
AGTTGTTA	0.174
AATTCTGC	0.0888
ATTCTTCC	0.471
TAGAATAA	0.205
AAAGTTAC	0.224
CAAATCCA	0.0838
ATATAAAA	0.242

Sequence	PBM E-score
AGTATTCA	0.142
CATCGTAC	0.0156
ATGGGGTG	-0.195
CTGGAGAA	-0.115
TGATATAA	0.179
CACCAACC	-0.105
GGTAATAA	0.228
TGGAACCA	0.0554
AATTTCCG	0.325
AAAGAGAC	-0.0019
AGAATATG	0.229
ATCCGGGG	0.181
ACTAGATA	0.304
TAGTATCA	0.319
CGTTAAAA	-0.0301
GATACAAA	0.277
AATAGGAT	0.295
CAATTTAA	0.27
CATGATTC	-0.131
GGGAAAAC	0.0792
AACTTGGT	0.168
TCATCGGA	0.109
TGGGAACA	0.111
AAAGTTGC	0.0307
GCATCGCC	-0.17

Sequence	PBM E-score
TATCAATA	0.257
CAGCCGTC	-0.0893
ATTAGATG	0.329
AGTTGGAA	0.124
GATTCTGC	0.0635
CAGTCACG	-0.248
AAAGATCC	0.3
ATTATTAA	0.316
AATTATAC	0.284
AAATTGAC	0.108
TGTCCACA	0.134
AGTAGCAA	0.152
CAGCACTC	0.0472
ATAATCAT	0.292
AGCTCACG	-0.088
ATGCCTAC	-0.0813
GATCTGCA	-0.215
AAGAAAAT	0.331
CTCTGCGC	-0.118
AACAACTT	0.291
AAAGCAAT	0.16
AGTGCTTA	-0.00926
CCCCTATC	-0.337
ATATTAAT	0.314
GAAGAGCC	-0.13

Sequence	PBM E-score
ACAGTCGC	-0.136
ATTTTTGC	0.308
CCGATTTA	0.183
CAAGTGGC	0.0512
CGGTTGGA	0.0125
CGGACAAG	-0.0192
GTATTCCA	-0.0248
CTTATCCC	-0.16
AGTGAAAA	0.183
CTATTTTC	0.284
AACGACAA	0.175
GGAGGGAC	-0.188
GGTTAAGA	0.0725
AACTTCCC	0.00652
CACCTTAC	-0.00385
AGGATTAC	0.106
GAGCGCAA	-0.0711
CCTATTTC	0.124
ACTCAACA	0.146
AATGTAAT	0.272
ACTTACCA	0.0956
CCGGAATA	0.412
TATATTCA	0.303
AAGGGAGA	-0.166
AAAAACAA	0.321

Sequence	PBM E-score
ACTCGAAG	-0.242
AATTACTC	0.328
AAATTGTC	0.192
AACAAATC	0.315
CCGCCAGA	-0.0108
CTTTAATC	0.145
AGGGGAAA	0.0237
CATATTAC	0.17
AGCAAAAC	0.0585
CAATAAAA	0.225
AAAATTTG	0.263
GTTGCAAA	0.231
ATACATAC	0.0684
GGGATTGA	-0.148
CTCCGTTC	-0.0235
AGTTGTTC	0.337
AAATCGAC	0.142
TGGAAACA	-0.0929
AATATAAG	0.295
ACCTTGGC	-0.0759
AGATTCTA	0.106
CCGCTGCC	-0.418
CGGAGAAA	0.39
CTATATCC	0.159
AACCATAG	0.0244

Sequence	PBM E-score
TCATTAAA	0.319
AATATTAG	0.228
CGGGAAAC	0.0713
AGTCAAAT	0.188
AGCCACGA	-0.228
TCGGATAA	0.335
GATTAACA	0.396
TTAAAAAA	0.306
TATTAAAA	0.312
CAGGAAAA	0.387
AATAAACT	0.221
ATATTGAA	0.189
CAATGATC	0.0568
CACACTGA	-0.19
ATTCTTCA	0.129
GAAAAACC	0.386
CCCGGAAA	0.192
CATATTTC	0.213
AGAATATA	0.134
AATCTCAA	0.0508
AACATCAA	0.319
CCGGATGC	-0.178
TATAAACA	0.247
CACTTGGG	-0.0516
AATTGACC	0.0241

Sequence	PBM E-score
AAATTTCA	-0.0112
AACTAAAG	0.231
ATACAAAA	0.311
AAACTAGG	0.0193
CGACTGCA	-0.126
CATTATTC	0.213
ATCCCAAC	0.079
AAGTTATA	0.166
AAACGATA	0.213
AGGTAGTC	-0.165
AACGCGAT	0.0217
TAATCCGA	0.326
AAAGTTAA	0.323
CCAAGCTC	-0.0526
AATATACT	0.279
CTAATTAC	0.131
AAATTCTA	0.217
GAATTATA	0.307
ATAAAAAG	0.316
TAAGGTCA	0.028
CGGTGCGC	-0.156
CGAGGTAA	-0.0143
ATTAACAA	0.382
GTATAAAC	0.158
CAAGTCGA	-0.0109

Sequence	PBM E-score
ATGGGATC	-0.0796
AACTACCC	0.0868
GTTAATAA	0.329
AACAAAAA	0.212
CTTCTTCC	0.0741
AACTTAAA	0.237
CATATTTA	0.28
ATAAAATC	0.226
ATCTTGCA	0.294
ACTATTTC	0.237
GGTTGCAC	-0.131
ATCAGAAA	0.044
ATGTGCTA	0.208
GGCTGTCA	-0.0424
ATATTGTC	0.215
GAGAACTA	0.101
AGCTGCCA	-0.135
AGCACAGC	0.0732
CTAGACAA	-0.0833
GGTGCACC	-0.253
CTTCGGAA	0.243
CTATTCAA	0.0501
ATACCATA	0.297
CTGTTGTC	-0.0159
AATTCCGG	0.154

Sequence	PBM E-score
GTCAAGAA	0.146
TTAGATAA	0.218
AATTGTAC	0.337
CAGATTAG	-0.134
GCCATTTA	-0.0426
CATTAATC	0.252
GAGAGTCA	-0.0369
AAATTTTC	0.258
AGACTAGC	-0.208
ATATATAG	0.332
AGAACAAT	0.209
AGTCTGTC	-0.0266
ATGACGCA	-0.0224
GCATACTA	0.0596
CAAGAACA	0.0281
GGTGGCCA	-0.292
ACCTTGAA	0.102
ATAAACAG	0.0706
CTTCGCCC	-0.143
CATCTGTA	-0.105
CGGGGCAC	-0.319
AGATCTTG	-0.00564
CAAAGACA	0.0541
ATGATAAA	0.238
CGATAATA	0.0851

Sequence	PBM E-score
CAATAATG	0.137
ACTTATAG	0.0878
CGCCGCAC	-0.233
AACAATTC	0.205
ACGCGACT	-0.174
TAACGATA	0.292
GCCGGAAC	0.205
CATAATAA	0.131
ATTATAAT	0.205
GACGGTTA	-0.192
AGGAAAAA	0.431
ACTGCGAA	-0.0623
ACCCGAAG	-0.0833
GTGATTAA	0.291
CAGGCGGA	0.122
ATGACAAC	0.111
ACGGATTA	0.233
ACTTGGAG	-0.0202
CCACTTGC	-0.0925
CCGCGCAC	-0.0688
GCAAAGTA	0.113
ACCTACAG	0.0954
ACCGTGAC	-0.159
CGCACTAA	0.0977
ACGGGTAT	0.0865

Sequence	PBM E-score
GATAAACA	0.298
ATCTAGAC	0.107
ATATTTTA	0.3
AAAATTAC	0.22
CCATTTGC	0.0186
TCTATTCA	0.167
ATTTTCTG	0.0635
AACTATAT	0.335
AGATATAG	0.171
CTGGAACC	-0.209
CCCAAAAA	-0.19
GTTTTCAA	0.146
CAGGCATC	0.00941
ATATCAGA	0.289
AGTTTTTC	0.295
CTAGAGGA	-0.102
CCTTTTCC	-0.15
GGAAATTA	0.264
GATCTCCA	-0.0356
AGTAATAC	0.222
TGTTATAA	0.19
AATGGTCA	0.205
TATTTTAA	0.26
GTGCTGGA	-0.0549
AGAACAAA	0.33

Sequence	PBM E-score
CAAGGAAA	0.162
GAATAATA	0.395
AAAGTGAA	0.164
CACCTCTC	-0.283
AAGATTAA	0.289
AAAGATAG	-0.0366
AGAAAATA	0.314
AGGTCTGC	-0.104
ATTAATGG	0.289
AGAAGAAC	0.171
ATTCAACG	0.114
AGTACAAA	0.114
AAGCGCAG	0.127
ATTAATGA	0.354
ATCCACAT	0.224
CTCTCTCC	-0.21
AGAGGTGG	-0.156
GATACCAC	0.066
ATTATCTG	0.218
CCATGGGA	-0.0942
AATCGGGG	-0.125
CTGTTAAA	0.109
CGTATTTA	0.311
AAGTTAAG	-0.149
CTTCCGGA	0.274

Sequence	PBM E-score
AAAATTTA	0.269
CCCGCCTC	-0.17
ATTTCCTA	0.101
ACTTTATC	0.277
GAAAGTTA	0.218
AAGGGGAT	-0.0478
AATAATTA	0.372
TCACTGGA	0.00252
TATCACCA	0.0892
CCGGAATC	-0.0781
GTTCCTAA	0.125
GCAGTCCA	-0.029
GACTTTAC	0.03
GACCAGGC	-0.164
GAGCCAAA	-0.113
GCTACGCC	-0.239
AAATAGAG	0.247
ATTACTAA	0.225
GTGCCCGA	-0.142
ATATAAAC	0.142
AAGGAACA	0.283
CGGGAACA	0.331
AACAAGGA	0.12
GTTATCCA	0.0783
